Results on six molecules are retold here after PubChem BioAssay (NCATS).

Molecules are shown by their SMILES. Inconclusive results are not listed. Active and inactive are the calls of the source. Unless noted, calls follow the shape of the dose curve; as a rule, active = well fitted curve in the direction sought with a large enough effect; inconclusive = small, poorly fitted or top-dose-only effect, or another doubt; inactive = no such curve, though single readings can be large; an effect the other way counts as inactive or inconclusive.

For test [1], the target named is Peroxisome proliferator-activated receptor gamma (Homo sapiens) (UniProt P37231). As to the kind of experiment: qHTS assay for small molecule agonists of peroxisome proliferator-activated receptor gamma signaling (AID 588536; active = well fitted curve in the direction sought with a large enough effect in the signal ratio, with a control signal flat, not every such curve was filed as active; the % refers to the signal ratio;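 also: 0% = DMSO basal wells and 100% = rosiglitazone at 2 µM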). The essentials:
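Using GeneBLAzer HEK293 cells, response was quantified by CCF4 fluorescence and normalized between basal DMSO (0%) and rosiglitazone 2 uM (100%); curves yielded half-maximal stimulation concentration and efficacy.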
On the technique in general: Quantitative high-throughput screening tests each substance at several concentrations.

The target is the same in test [2]. The experiment in a line: qHTS assay for small molecule antagonists of peroxisome proliferator-activated receptor gamma signaling (AID 588537; active = well fitted inhibition curve with a large enough effect in the signal ratio, with a control signal flat, not every such curve was filed as active; the % refers to the signal ratio;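 also: reporter cells co-stimulated with 50 nM rosiglitazone agonist during compound treatment; % of control where 0% means no effect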). The method in brief: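 Compounds are tested as concentration series for inhibition of rosiglitazone-driven (50 nM) reporter expression in GeneBLAzer PPAR-gamma-UAS-bla HEK293 cells. After 16 h at 37 C, CCF4 substrate is added for 2 h at room temperature and blue/green fluorescence is measured.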

Test [3] addresses Vitamin D3 receptor (Homo sapiens) (UniProt P11473). The experiment in a line: qHTS assay for small molecule antagonists of vitamin D receptor signaling (AID 588541; calls by dose curve;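 also: receptor activated by calcitriol during compound treatment; series mostly up to about 77 µM; % is scaled to controls: 0 for no effect and ±100 for the full control effect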). The method in brief:
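VDR-UAS-bla HEK293T cells (2000/well, 2% charcoal-stripped FBS) were treated with titrated compounds plus 1-alpha,25-dihydroxyvitamin D3 (50 nM or 3 nM final) for 16 h at 37 C. CCF4 beta-lactamase fluorescence was read; Hill fits gave IC50.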

For test [4] the target is unchanged. The experiment in a line: qHTS assay for small molecule agonists of vitamin D receptor signaling (AID 588543; calls by dose curve;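 also: 0% = DMSO basal and 100% = reference agonist control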). The method in brief: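 Reporter cells (HEK293T, VDR-UAS-bla) were seeded in medium with 2% charcoal-stripped serum and incubated 5 h, then compounds in concentration series were added for 16 h at 37 °C. Stimulation was scaled between DMSO basal and 50 nM 1α,25-dihydroxyvitamin D3.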

Test [5] in a line: qHTS assay for small molecule agonists of retinoid X receptor alpha signaling (AID 588544; calls by dose curve;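 as to activation: 0% = DMSO basal wells and 100% = reference agonist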). The conditions noted are these: HEK293T RXRa-UAS-bla, beta-lactamase reporter, 18 h; 530 nm emission.
In test [6] the target is Retinoic acid receptor RXR-alpha (Homo sapiens) (UniProt P19793). The test is described as above.
The target of test [7] is Thyroid hormone receptor beta (Homo sapiens) (UniProt P10828). The experiment in a line: qHTS assay for small molecule agonists of thyroid hormone receptor beta signaling (AID 588545; calls by dose curve). The method in brief:
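HEK 293 TR-UAS-bla; agonist mode; 18 hrs, 37 C; CCF4, ex 405/em 460 and 530 nm; norm. T3 10 nM = 100%, DMSO = 0%; Hill fit → EC50, efficacy.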

Test [8] in a line: qHTS assay for small molecule antagonists of retinoid X receptor alpha signaling (AID 588546; active = well fitted inhibition curve with a large enough effect in the signal ratio, with a control signal flat, not every such curve was filed as active; the % refers to the signal ratio;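 also: cells stimulated with 9-cis-retinoic acid as agonist; % is scaled to controls: 0 for no effect and ±100 for the full control effect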). To be noted: HEK293T RXRa-UAS-bla, beta-lactamase ratio, antagonist mode; measured here: W530 green channel, cytotoxicity proxy. The essentials: (§1)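 Beta-lactamase reporter inhibition, read as CCF4 fluorescence ratio (ex 405, em 460/530 nm) after 2 h at RT. HEK293T UAS-bla cells, 2500/well, were stimulated with 9-cis-RA at 500 or 100 nM final alongside test compound for 18 h at 37 C.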

Test [9] concerns the target Retinoic acid receptor RXR-alpha (Homo sapiens) (UniProt P19793). The test is described as above. The conditions noted are these: HEK293T RXRa-UAS-bla, beta-lactamase ratio, antagonist mode. The essentials: as §1
Test [10] in a line: qHTS assay for small molecule activators of the p53 signaling pathway (AID 651743; active = well fitted activation curve with a large enough effect in the signal ratio, not every such curve was filed as active; the % refers to the signal ratio; also: series mostly up to about 92 µM; % of control where 0% means no effect). The conditions noted are these: HCT-116 p53RE-bla, beta-lactamase FRET ratio, 16 h; activation: stronger effect = higher value. The essentials:
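Agonist-mode quantitative HTS in HCT-116 cells carrying a p53-response-element beta-lactamase reporter; 16 h compound treatment at 37 C, then FRET substrate loading for 2 h at room temperature and fluorescence read.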

The nature of test [11]: qHTS assay for small molecule activators of the nuclear factor-kappa B (NF-kB) signaling pathway (AID 651749; active = well fitted activation curve with a large enough effect in the signal ratio; the % refers to the signal ratio; also: series mostly up to about 77 µM; % of control where 0% means no effect). The conditions noted are these: NF-kB-bla ME-180 cells, beta-lactamase FRET ratio, 16 h; activation: stronger effect = higher value. The method in brief: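 Human ME-180 cervical cells with an NF-kB-bla construct; compounds added via 23 nL pin transfer, DMSO as vehicle; incubation 16 hr. Reporter activity measured by FRET disruption.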

Test [12] in a line: qHTS assay for environmental chemicals that activate the Aryl hydrocarbon Receptor (AhR) signaling pathway (AID 651777). Also: % of control where 0% means no effect; nearly all actives have a fitted effect of over 15% in size. To be noted: 1A2-DRE human hepatoma cells, luciferase, 24 h; activation: stronger effect = higher value. The method in brief: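 Quantitative HTS in stably transfected human liver-derived cells whose luciferase gene sits downstream of the CYP1A2 promoter and dioxin response element. After 24 hr exposure at 37 C, One-Glo luminescence was measured.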

The target of test [13] is Peroxisome proliferator-activated receptor alpha (Homo sapiens) (UniProt Q07869). As to the kind of experiment: qHTS assay for small molecule agonists of the peroxisome proliferator-activated receptor alpha (PPARalpha) signaling pathway (AID 651778). Also: % of control where 0% means no effect. The conditions noted are these: PathHunter PPARalpha complementation, chemiluminescence, 6 h; max response: stronger effect = higher value. The essentials:
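Cells plated at 2,000/well and held overnight at 37 C, 5% CO2, then compound added by pin tool for 6 hr; after PathHunter detection reagent and 60 min at room temperature, chemiluminescence from enzyme complementation was read.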

Test [14] is described as follows: qHTS assay for small molecule agonists of the antioxidant response element (ARE) signaling pathway measured by Nrf2-dependant transcriptional activity (AID 720636; active = well fitted curve in the direction sought with a large enough effect in the repeat runs; an effect the other way counts as inactive or inconclusive; also: % of control where 0% means no effect). The method in brief:
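Quantitative HTS format in HepG2 cells stably expressing an ARE-luciferase reporter; 16 hr compound treatment at 37 C, luciferase signal detected with ONE-Glo.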

Test [15] can be described thus: qHTS assay for small molecule agonists of the antioxidant response element (ARE) signaling pathway measured by Nrf2-dependant transcriptional activity - cell viability counter screen (AID 720653; active = well fitted curve in the direction sought with a large enough effect in the repeat runs; an effect the other way counts as inactive or inconclusive; also: % is scaled to controls: 0 for no effect and ±100 for the full control effect). To be noted: ARE-bla HepG2 viability, CellTiter-Glo ATP luminescence, 16 h; max response: stronger effect = lower value. The method in brief: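 ARE-bla HepG2 cells (2,000/well) rested 5 hrs at 37C/5% CO2, then exposed to compounds in DMSO for 16 hrs. Viability was read in the same wells as intracellular ATP by luminescence, 30 min at room temperature after reagent addition.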

A short description of test [16]: qHTS assay for cell viability of HEK293 cells (AID 743288). Also: % is scaled to controls: 0 for no effect and ±100 for the full control effect; nearly all actives have a fitted effect of over 50% in size. The conditions noted are these: ATP luminescence (CellTiter-Glo), 18 h; max response: stronger effect = lower value. The method in brief:
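Viable-cell counts were inferred from luciferase-based ATP content in HEK293 cells seeded at 2,000/well, pre-incubated ≥5 h, then dosed with DMSO-solubilised compounds for 18 h at 37 C.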

Test [17] can be described thus: qHTS assay for cell viability of the p53RE-bla HCT-116 cell line (AID 743292). Also: % is scaled to controls: 0 for no effect and ±100 for the full control effect; nearly all actives have a fitted effect of over 55% in size. The essentials:
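Viability of compound-treated p53RE-bla HCT-116 cells is taken from ATP-dependent luciferase luminescence. Treatment lasts 16 h at 37 C after a 5 h settling period; detection follows 30 min at room temperature.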

Test [18] has as its target Nuclear receptor subfamily 1 group I member 2 (Rattus norvegicus) (UniProt Q9R1A7). The experiment in a line: qHTS assay for small molecule activators of the rat pregnane X receptor (rPXR) signaling pathway (AID 651751; call rule not given here; also: 0% is about no effect). The conditions noted are these: rPXR reporter cells, luciferase (One-Glo), 24 h.
Test [19] can be described thus: qHTS assay for small molecule antagonists of peroxisome proliferator-activated receptor delta signaling (AID 588535).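 Also: cells co-treated with a PPAR-delta agonist as stimulator during compound exposure.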 To be noted: HEK293T PPARd-UAS-bla, beta-lactamase FRET ratio, 18 h; 460 nm channel. The method in brief:
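Inhibition of PPAR-delta response element-driven beta-lactamase expression is measured in HEK293T cells exposed to a compound titration series for 18 hrs at 37 C. Half-maximal inhibition comes from Hill equation fitting.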

Test [20] can be described thus: qHTS assay for small molecule activators of the human pregnane X receptor (PXR) signaling pathway (AID 720659; call rule not given here; also: 0% is about no effect).

Chain of Peroxisome proliferator-activated receptor gamma (Homo sapiens) (P37231 whole entry, looked up): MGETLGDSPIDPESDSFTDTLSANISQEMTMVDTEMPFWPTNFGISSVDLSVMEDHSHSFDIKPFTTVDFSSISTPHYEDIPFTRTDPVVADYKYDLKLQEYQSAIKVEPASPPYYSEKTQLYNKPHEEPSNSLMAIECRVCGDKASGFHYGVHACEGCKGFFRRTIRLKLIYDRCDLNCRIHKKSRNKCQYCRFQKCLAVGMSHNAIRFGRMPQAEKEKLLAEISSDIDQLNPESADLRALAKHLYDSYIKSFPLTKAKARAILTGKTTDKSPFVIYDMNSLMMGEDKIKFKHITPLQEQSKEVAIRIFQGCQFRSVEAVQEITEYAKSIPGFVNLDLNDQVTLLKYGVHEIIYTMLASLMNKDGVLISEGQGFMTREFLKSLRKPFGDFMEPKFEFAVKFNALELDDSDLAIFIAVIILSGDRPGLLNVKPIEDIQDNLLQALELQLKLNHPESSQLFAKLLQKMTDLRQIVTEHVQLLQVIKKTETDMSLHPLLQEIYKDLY
Chain of Peroxisome proliferator-activated receptor alpha (Homo sapiens) (Q07869 whole entry, looked up): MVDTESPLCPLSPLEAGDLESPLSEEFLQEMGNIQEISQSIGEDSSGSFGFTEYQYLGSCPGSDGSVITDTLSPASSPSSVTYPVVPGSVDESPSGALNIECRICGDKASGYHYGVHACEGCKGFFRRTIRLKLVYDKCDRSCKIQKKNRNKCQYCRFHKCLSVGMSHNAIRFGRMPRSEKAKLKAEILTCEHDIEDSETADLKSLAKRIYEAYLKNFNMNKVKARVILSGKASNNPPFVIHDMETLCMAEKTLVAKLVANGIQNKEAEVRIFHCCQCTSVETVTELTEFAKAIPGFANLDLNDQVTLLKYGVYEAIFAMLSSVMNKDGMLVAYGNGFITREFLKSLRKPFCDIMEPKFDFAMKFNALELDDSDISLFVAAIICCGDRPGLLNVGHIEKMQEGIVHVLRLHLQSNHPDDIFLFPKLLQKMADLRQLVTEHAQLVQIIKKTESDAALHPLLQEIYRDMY
Chain of Thyroid hormone receptor beta (Homo sapiens) (P10828 whole entry, looked up): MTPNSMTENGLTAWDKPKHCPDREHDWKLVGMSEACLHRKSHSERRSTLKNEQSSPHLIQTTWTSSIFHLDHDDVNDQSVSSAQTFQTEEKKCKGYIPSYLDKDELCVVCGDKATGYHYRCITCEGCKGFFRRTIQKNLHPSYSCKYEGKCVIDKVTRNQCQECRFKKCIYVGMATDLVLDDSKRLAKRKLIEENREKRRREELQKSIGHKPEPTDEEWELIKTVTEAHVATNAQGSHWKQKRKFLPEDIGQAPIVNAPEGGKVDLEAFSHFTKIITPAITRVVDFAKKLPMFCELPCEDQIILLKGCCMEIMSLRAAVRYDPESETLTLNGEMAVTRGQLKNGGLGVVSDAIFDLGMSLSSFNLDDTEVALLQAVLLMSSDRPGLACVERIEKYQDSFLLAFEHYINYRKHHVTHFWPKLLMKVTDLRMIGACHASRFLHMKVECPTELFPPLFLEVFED
Chain of Retinoic acid receptor RXR-alpha (Homo sapiens) (P19793 whole entry, looked up): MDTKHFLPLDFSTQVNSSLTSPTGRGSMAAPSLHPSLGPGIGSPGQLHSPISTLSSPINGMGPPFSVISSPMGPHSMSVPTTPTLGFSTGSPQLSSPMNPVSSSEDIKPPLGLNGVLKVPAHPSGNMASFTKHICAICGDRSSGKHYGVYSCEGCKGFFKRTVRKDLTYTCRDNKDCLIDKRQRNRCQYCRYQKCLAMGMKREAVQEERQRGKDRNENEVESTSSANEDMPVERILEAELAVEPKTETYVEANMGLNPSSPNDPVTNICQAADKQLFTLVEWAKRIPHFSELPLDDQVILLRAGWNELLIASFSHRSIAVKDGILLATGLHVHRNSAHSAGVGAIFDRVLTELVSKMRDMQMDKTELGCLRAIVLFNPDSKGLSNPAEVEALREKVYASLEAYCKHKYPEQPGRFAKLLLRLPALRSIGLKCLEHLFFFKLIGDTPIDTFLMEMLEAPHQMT
Chain of Nuclear receptor subfamily 1 group I member 2 (Rattus norvegicus) (Q9R1A7 whole entry, looked up): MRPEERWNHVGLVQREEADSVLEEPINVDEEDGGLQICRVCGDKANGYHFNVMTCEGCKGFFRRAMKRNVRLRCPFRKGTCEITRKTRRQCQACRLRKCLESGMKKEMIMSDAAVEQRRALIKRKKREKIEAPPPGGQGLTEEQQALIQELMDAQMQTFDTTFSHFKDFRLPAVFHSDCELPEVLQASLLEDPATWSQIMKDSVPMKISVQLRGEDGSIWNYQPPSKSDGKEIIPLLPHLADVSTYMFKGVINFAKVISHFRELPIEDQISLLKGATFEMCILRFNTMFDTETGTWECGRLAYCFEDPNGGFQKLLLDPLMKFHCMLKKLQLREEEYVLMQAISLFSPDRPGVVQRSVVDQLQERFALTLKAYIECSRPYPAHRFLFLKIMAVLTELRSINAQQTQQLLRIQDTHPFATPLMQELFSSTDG
Chain of Vitamin D3 receptor (Homo sapiens) (P11473 whole entry, looked up): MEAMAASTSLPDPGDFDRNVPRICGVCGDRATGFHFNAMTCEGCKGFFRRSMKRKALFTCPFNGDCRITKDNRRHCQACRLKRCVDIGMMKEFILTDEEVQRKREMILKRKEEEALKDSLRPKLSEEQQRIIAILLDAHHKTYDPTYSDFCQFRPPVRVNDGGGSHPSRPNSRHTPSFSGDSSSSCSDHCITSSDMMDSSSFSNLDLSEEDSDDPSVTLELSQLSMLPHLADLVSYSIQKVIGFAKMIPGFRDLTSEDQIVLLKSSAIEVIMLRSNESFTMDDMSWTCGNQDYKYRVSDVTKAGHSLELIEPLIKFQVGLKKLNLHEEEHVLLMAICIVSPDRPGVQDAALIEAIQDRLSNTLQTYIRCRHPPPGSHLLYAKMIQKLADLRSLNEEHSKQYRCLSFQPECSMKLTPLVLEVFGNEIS

For the molecule `CC(C)(C)c1ccc(O)c(C(C)(C)C)c1`, the outcome in test [1] and in test [4] was inactive. For the same molecule, the Potency entry in test [2], in test [3], in test [6], in test [7], in [14] and in test [17] was “inactive” in each case. The max response was -10.9% in test [5]; -6.68% in test [8]; -3.49% (inactive) in test [9]; 8.37% (inactive) in test [13]; -2.61% (inactive) in test [15]; -8.41% (inactive) in [16]. Moreover, in [18], the max response was 6.32% (inactive). Moreover, the activation is 1.63% (inactive) in test [10], -1.75% (inactive) in [11] and 0.859% (inactive) in test [12].

With `CC(C)c1cccc(C(C)C)c1`, the max response in [19] was -5.64%; in test [5], -9.24%; in test [8], -3.77%; in test [9] it was -4.2% (inactive); in test [13], -1.99% (inactive); in test [15] it was -8.28% (inactive). Also, the max response in test [16] was -5.18% (inactive); in test [18], -1.81% (inactive). The outcome in [1], in test [4] and in test [20] was inactive. The Potency result in test [3], in test [6], in test [7] and in test [17] was “inactive” in each case. Besides, the values for the activation in test [11] and in [12] were -0.667% (inactive) and 2.18% (inactive), respectively.

With `CCCCOCC(C)OCC(C)O` (stereo not drawn), the max response in test [19] was -19.2%; in test [5], -14.7%; in [8], -15.5%; in [9], -6.81% (inactive); in test [13], -0.312% (inactive); in test [15], 8.96% (inactive). The max response in [16] is 0.272% (inactive); in [18], 2.61% (inactive). For the same molecule, the molecule was called inactive in test [1], in [4] and in [20]. The Potency result in test [2], in [3], in test [6], in test [7], in test [14] and in [17] was “inactive” throughout. The activation was -0.368% (inactive) in [11] and 0.285% (inactive) in [12].

`CCCCCCCCCCCCCCO`: the outcome in [1], in test [4] and in test [20] was inactive. Also, the Potency result in [3], in test [6], in test [7], in [14] and in test [17] was “inactive” throughout. In addition, the max response in test [5] was -4.48%; in [8], -1.57%; in test [9] it was 6.98% (inactive); in test [13], 6.84% (inactive); in [15], 4.22% (inactive); in test [16], -0.0211% (inactive). The max response in test [18] is 0.238% (inactive). For the same molecule, the activation in [10] is -1.8% (inactive); in test [11] it was 0.681% (inactive); in [12] it was 0.688% (inactive).

On to `COC(=O)c1cccc(C(=O)OC)c1`, for which the max response in test [19] was -2.46%; in [5], -11.8%; in test [8] it was -14.8%; in test [9], -0.335% (inactive); in test [13], 0.364% (inactive); in test [15], -6.37% (inactive). Moreover, the max response is -8.05% (inactive) in test [16] and 2.45% (inactive) in [18]. In addition, the call in test [1] and in [4] was inactive. For the same molecule, the Potency entry in test [2], in [6], in [7], in test [14] and in test [17] was “inactive” throughout. Moreover, the results for the activation in test [10] and in test [12] were 2.13% (inactive) and 1.87% (inactive), respectively.

In the case of `CCCCCCCCCc1ccccc1`, the max response in [19] is 1.13%; in test [5], -8.55%; in test [8] it was -10.2%; in [9], 2.35% (inactive); in test [13], -0.702% (inactive); in test [15], 4.47% (inactive). Further, the values for the max response in [16] and in test [18] were 2.81% (inactive) and 1.1% (inactive), respectively. The outcome in test [1] and in [20] was inactive. Further, the Potency entry in test [2], in [3], in test [6], in test [7], in test [14] and in test [17] was “inactive” in each case. Besides, the values for the activation in [10], in test [11] and in test [12] were -0.95% (inactive), -0.21% (inactive) and 0.637% (inactive), respectively.
